{"source": "PubChem BioAssay (NCATS)", "note": "Records with an inconclusive call do not appear. Activity calls are given as the source filed them. The call rests on the fitted dose curve; in most records, active means well fitted inhibition curve with a large enough effect; inconclusive means small, poorly fitted or top-dose-only effect; inactive means flat fitted curve, though single readings scatter. Potency means the concentration at half of the fitted maximal effect."}
{"target": "Aldehyde dehydrogenase, mitochondrial (Homo sapiens) (UniProt P05091)", "assay": "qHTS for Inhibitors of the Aldehyde Dehydrogenase Family (ALDH2) Primary screen (AID 2061308); further: nearly all actives have a fitted effect of over 55% in size;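 on activity change, negative = inhibition: plate controls were vehicle for no effect and reference inhibitor for full effect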", "settings": "ALDH2 enzyme inhibition qHTS, 1536-well; series mostly up to 56 µM; activity change, negative = inhibition: at the top concentration"}
{"smiles": "CC(C)(C)OC(=O)N1CCN(c2ccc(NCc3ccc(-c4cc(C(F)(F)F)cc(C(F)(F)F)c4)o3)cc2)CC1", "activity change, negative = inhibition": "-21.6% (inactive)"}
{"smiles": "O=C(Nc1nnc(-c2ccncc2)s1)Nc1ccc(Cl)c2ccccc12", "activity change, negative = inhibition": "-0.427% (inactive)"}
{"smiles": "C=C1/C(=C/C=C2\\CCC[C@]3(C)[C@@H]([C@H](C)/C=C/C(=O)C4CC4)CC[C@@H]23)C[C@@H](O)C[C@@H]1O", "activity change, negative = inhibition": "-12.1% (inactive)"}
{"smiles": "O=C(O)c1cccc(-c2noc(-c3cccc(F)c3)n2)c1", "activity change, negative = inhibition": "1.81% (inactive)"}
{"smiles": "O=C(O)c1ccc(O)c2ncc(NCC3CCCN(CCc4ccccc4)C3)cc12", "note": "(stereo not given)", "activity change, negative = inhibition": "8.8% (inactive)"}
{"smiles": "CC(=O)Nc1sc2c(c1-c1ccc(N[S+](C)(=O)[O-])cc1)CCNC2", "activity change, negative = inhibition": "-27.9% (inactive)"}
{"smiles": "C=C1CC[C@@H](O)[C@]2(C)CC[C@H]3C(=C)C(=O)O[C@@H]3[C@@H]12", "activity change, negative = inhibition": "-4.4% (inactive)"}
{"smiles": "CCC(=O)NC(c1ccco1)c1cc(Cl)c2ccccc2c1O", "note": "(stereo not given)", "activity change, negative = inhibition": "-28.2% (inactive)"}
{"smiles": "O=C(Nc1cncc(-c2ccncc2)c1)c1cccs1", "activity change, negative = inhibition": "-7.32% (inactive)"}
{"smiles": "COc1ccc(C2Nc3ccccc3C(=O)N2Cc2ccccc2)cc1OCc1ccc(NC(C)=O)cc1", "note": "(stereo not given)", "activity change, negative = inhibition": "-18.7% (inactive)"}
{"smiles": "Cc1ccnc(NC(=S)N2CCCC(Nc3cccc(C(F)(F)F)c3)C2)c1", "note": "(stereo not given)", "activity change, negative = inhibition": "-2.64% (inactive)"}
{"smiles": "COc1ccc(C[C@H](C)NC[C@@H](O)c2ccc(O)c(NC=O)c2)cc1", "activity change, negative = inhibition": "20.6% (inactive)"}
{"smiles": "Cc1nnc(-c2cnn(C)c2N)n1CCCc1ccncc1", "activity change, negative = inhibition": "11.8% (inactive)"}
{"smiles": "O=C(NC(c1ccco1)c1cc(Cl)c2cccnc2c1O)c1cccs1", "note": "(stereo not given)", "activity change, negative = inhibition": "-27.5% (inactive)"}
{"smiles": "CC(C)(C)OC(=O)N1CCN(c2ccc(NCc3ncc(-c4ccc(C#N)cc4)o3)cc2)CC1", "Potency": "1120 nM (active)"}
{"smiles": "FC(F)(F)c1cc(-c2ccc(CNc3nc(-c4ccccc4C(F)(F)F)nc4ccsc34)cc2)ccn1", "activity change, negative = inhibition": "-14.2% (inactive)"}
{"smiles": "FC(F)(F)c1ccccc1-c1nc(NCc2ccc(-c3cccc4ccccc34)cc2)c2ccccc2n1", "activity change, negative = inhibition": "-16.1% (inactive)"}
{"smiles": "C/C(=C\\c1ccc(F)cc1)C1Nc2cccc3cccc(c23)N1", "activity change, negative = inhibition": "-15.2% (inactive)"}
{"smiles": "CCc1ccc(NC(=O)C(=O)NNC(=O)c2cccs2)cc1", "activity change, negative = inhibition": "-22.2% (inactive)"}
{"smiles": "COc1cc(NS(=O)(=O)c2ccc(C)cc2)c2ncccc2c1", "activity change, negative = inhibition": "-22.6% (inactive)"}
{"smiles": "Cc1ccnc(NC(=S)N2CCN(c3ccc(C#N)cc3)CC2)c1", "activity change, negative = inhibition": "-11.4% (inactive)"}
{"smiles": "FC(F)(F)c1ccccc1-c1nc(NCc2ccc(-c3cccnc3)cc2)c2sccc2n1", "activity change, negative = inhibition": "-0.0639% (inactive)"}
{"smiles": "CCOc1ccc(CCNC(=O)c2ccccn2)cc1OCC", "activity change, negative = inhibition": "0.0283% (inactive)"}
{"smiles": "CCCCN(C)C(=O)Cn1nc(-c2ccc(C(C)=O)cc2)ccc1=O", "activity change, negative = inhibition": "18.8% (inactive)"}
{"smiles": "CN(C)CCN(Cc1ccc(-c2ccc(CNCCc3ccccc3)cc2)cc1)C(=O)CCC1CCCC1", "activity change, negative = inhibition": "27.5% (inactive)"}
{"smiles": "O=S(=O)(Nc1cccc2cccnc12)c1ccc2ccccc2c1", "activity change, negative = inhibition": "-9.92% (inactive)"}
{"smiles": "O=S(=O)(Nc1cccc2cccnc12)c1ccccc1O", "activity change, negative = inhibition": "9.95% (inactive)"}
{"smiles": "CNc1nc(Nc2ccc(C(=O)N3CCOCC3)cc2OC)nc2[nH]cc(Cl)c12", "activity change, negative = inhibition": "-15.5% (inactive)"}
{"smiles": "Cc1ccnc(NC(=S)N2CCC(c3cccc(C(F)(F)F)c3)CC2)c1", "activity change, negative = inhibition": "-7.45% (inactive)"}
{"smiles": "COc1ccc2nc(-c3cccc(NC(C)=O)c3)sc2c1", "activity change, negative = inhibition": "18.5% (inactive)"}
{"smiles": "CC1(C)OB(c2ccc(O)c3ncc(N4CCNCC4)cc23)OC1(C)C", "activity change, negative = inhibition": "-6.23% (inactive)"}
{"smiles": "O=C(O)c1ccc(-c2noc(-c3ccc(F)cc3)n2)cc1", "activity change, negative = inhibition": "3.47% (inactive)"}
{"smiles": "Cc1ccc(C2Nc3cccc4cccc(c34)N2)s1", "activity change, negative = inhibition": "-22.9% (inactive)"}
{"smiles": "COc1cc(N2CCOCC2)ccc1Nc1ncc(Cl)c(Nc2ccccc2NS(C)(=O)=O)n1", "activity change, negative = inhibition": "-6.33% (inactive)"}
{"smiles": "O=C(NO)c1cnc(N2CCN(S(=O)(=O)c3ccc4ccccc4c3)CC2)nc1", "activity change, negative = inhibition": "13.3% [at 28 µM] (inactive)"}
{"smiles": "C=C1/C(=C/C=C2\\CCC[C@@]3(C)C2CCC3[C@H](C)/C=C/[C@@H](O)C2CC2)C[C@@H](O)C[C@@H]1O", "note": "(stereo not given in full)", "activity change, negative = inhibition": "-7.17% (inactive)"}
{"smiles": "CS(=O)(=O)c1cccc(-c2csc(N3CCC(C(N)=O)CC3)n2)c1", "activity change, negative = inhibition": "3.35% (inactive)"}
{"smiles": "CN1CCc2ccc3c4c2[C@]1(C)Cc1cccc(c1-4)OCO3", "activity change, negative = inhibition": "-21.4% (inactive)"}
{"smiles": "O=C(O)c1cccc(-c2noc(-c3ccc(F)cc3)n2)c1", "activity change, negative = inhibition": "-4.93% (inactive)"}
{"smiles": "FC(F)(F)c1ccc(N2CCN(C(=S)Nc3ccccn3)CC2)cc1", "activity change, negative = inhibition": "-4.27% (inactive)"}
